Screens as filed in PubChem BioAssay.
USP30 block – inhibitors of human USP30 deubiquitinase. Q70CQ3. purified USP30, Ub-rhodamine cleavage fluorescence. inhibition, % at 25 µM. 47,000 compounds, 5.3% hits. AID 1645860
USP17 block – human USP17-like deubiquitinase inhibition; purified USP17, Ub-rhodamine cleavage fluorescence, 3 h; AID 1645855; A8MUK1; 47,000 compounds, 6.5% hits; inhibition, % at 50 µM
Target sequence (A8MUK1 whole entry, looked up): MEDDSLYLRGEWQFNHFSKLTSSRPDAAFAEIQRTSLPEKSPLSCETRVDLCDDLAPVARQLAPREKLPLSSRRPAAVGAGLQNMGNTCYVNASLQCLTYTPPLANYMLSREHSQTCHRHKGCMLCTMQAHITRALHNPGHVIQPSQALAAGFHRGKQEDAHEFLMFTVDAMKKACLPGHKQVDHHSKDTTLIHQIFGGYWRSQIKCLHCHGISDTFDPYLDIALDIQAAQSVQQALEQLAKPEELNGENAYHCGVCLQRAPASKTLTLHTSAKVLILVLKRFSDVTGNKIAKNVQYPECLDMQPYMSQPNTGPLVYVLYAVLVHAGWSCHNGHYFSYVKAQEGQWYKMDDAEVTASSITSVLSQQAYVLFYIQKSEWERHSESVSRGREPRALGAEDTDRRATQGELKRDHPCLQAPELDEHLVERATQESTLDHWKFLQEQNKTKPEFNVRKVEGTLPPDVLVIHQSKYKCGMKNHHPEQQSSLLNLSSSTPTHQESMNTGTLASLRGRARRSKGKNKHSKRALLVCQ
USP28 block – blocks human USP28 ubiquitin-rhodamine cleavage | Q96RU2 | purified USP28, Ub-rhodamine cleavage fluorescence, 30 min | inhibition, % at 25 µM | 47,000 compounds, 3% hits
Numbers without * were called inactive; i = inactive; / = no result given. This is a sample that favours compounds with a hit; in the whole collection about 11% have one here. Cut-off read from the data, not from the text of the source: active = inhibition above about 30%; inactive = the rest.

SMILES	USP30 block	USP17 block	USP28 block
CC1=C(C(=O)Nc2ccc(Cl)cc2)C(c2cccnc2)n2ncnc2N1 (centres undefined)	-12	-6	-12
O=c1c2nnn(-c3cccc(Cl)c3)c2ncn1Cc1nc(-c2ccc(F)cc2)no1	i	-124	-240
Cc1ccccc1Cn1cc(S(=O)(=O)N2CCCCCC2)ccc1=O	37*	21	10
CCc1ccc(NC(=O)Cn2cnc3c(nc4n3CCCCC4)c2=O)cc1	17	-10	7
O=c1ccc(-c2noc(Cc3cccc(C(F)(F)F)c3)n2)c[nH]1	-158	-28	48*
O=C(c1ccccc1)N1CCCn2c(nc(CN3CCCC3)cc2=O)C1	5	-12	6
CN1C[C@H]2CCN(C(=O)NCCc3ccccc3)CC[C@H]2S1(=O)=O	25	6	5
Cc1nnc(C(=O)Nc2cccc(C(=O)NCCN3CCCCCC3)c2)s1	i	-107	-149
Cc1ccc(-c2cc(NC(=O)C(C)C)c(=O)n(CC(=O)Nc3cccc(Cl)c3)n2)cc1	5	4	4
CCCN1C(=O)NC2(CCN(C(=O)Nc3ccc(Cl)cc3)CC2)C1=O	-12	1	-3
O=c1[nH]c(C2CCN(S(=O)(=O)c3ccc(S(=O)(=O)N4CCOCC4)cc3)CC2)nc2c1nnn2Cc1cccc(F)c1	-106	7	8
O=C(COC(=O)c1ccc2c(=O)n3c(nc2c1)CCCCC3)c1ccc(Br)cc1	6	2	11
COc1c([C@@H](O)CC(C)C)ccc2c1C(=O)OCc1cc(C)cc(O)c1O2	-21	-1	0
CCc1ccc(NC(=O)CSc2[nH]c(=O)c(C(=O)O)cc2C#N)cc1	20	42*	48*
N#Cc1ccccc1Cn1c(=O)n(Cc2ccco2)c(=O)c2ccccc21	33*	54*	38*
CC(C)n1cnc(-c2cc(C(=O)N3CCOCC3)c3ccccn23)c1	-247	-71	-58
COc1ccccc1CNc1nnc(-c2nc(C3CC3)no2)c2ccccc12	34*	7	23
Cc1ccccc1Cc1c(C)nc(N2CCN(c3ccccc3)CC2)[nH]c1=O	2	1	-2
CCOc1ccc(C2CC(=O)Nc3c2sc(C(=O)O)c3-c2ccc(OC)cc2)cc1 (centres undefined)	4	2	6
COc1ccc(S(=O)(=O)N2CCN(C(=O)c3cccnc3)CC2)cc1	2	-9	-3
O=C(c1cc(F)ccc1Br)N1CCN(Cc2cc(=O)n3ccccc3n2)CC1	-23	/	-14
COc1ccc2[nH]c3c(c2c1)CCN1C(=O)CN(C2CCN(Cc4ccccc4)CC2)C(=O)[C@]31C	4	0	3
Cc1ccccc1NC(=NS(=O)(=O)c1ccccc1)c1ccc(Cl)cc1	8	5	44*
CC(=O)N1CC2(CCN(C(=O)C(C)(C)C)CC2)Nc2ccccc21	-30	25	-15
CC/C=C\C/C=C\C/C=C\CCCCCCCC(=O)O	53*	88*	74*
SMILES	USP30 block	USP17 block	USP28 block
O=C(Nc1cnc(N2CCCCC2)nc1)c1c(F)cccc1Cl	-3	-10	8
O=C(Cc1cccs1)Nc1cc(F)c2nc(N3CCOCC3)ccc2c1	-20	62*	6
CN(C)S(=O)(=O)c1ccc(C(=O)Nc2cccc(C(=O)N3CCOCC3)c2)cc1	-16	/	-15
CN1C2(CCN(C(=O)C3(C)CC3)C2)c2ccccc2S1(=O)=O (centres undefined)	1	-5	-5
O=S1(=O)CCN(Cc2cccnc2)c2c(Oc3ccccc3F)nc(F)c(Cl)c21	12	13	2
CC(=O)N1CCSc2ccc(S(=O)(=O)N(C)c3cccc(C)c3)cc21	-38	-21	-8
N#Cc1nc(-c2ccc(Cl)cc2)oc1NCc1ccccc1	16	-6	4
Cc1ccc(NC(=O)C2CCN(S(C)(=O)=O)c3ccccc3O2)cc1 (centres undefined)	23	7	13
CCN(C(=O)c1cc2c(s1)-c1ccccc1OC2)c1ccccc1F	5	22	52*
COc1cccc(S(=O)(=O)N2CCCC(c3nnc(C(F)(F)F)o3)C2)c1 (centres undefined)	17	0	5
Cc1ccc(NC(=O)c2nn(C)c3ccccc3c2=O)cc1	-3	14	-9
O=C(COC(=O)c1ccc2ccccc2n1)Nc1ccc(Br)cc1	i	-168	-172
Cn1c(NC(=O)c2ccc(Cl)cc2Cl)c(-c2ccccn2)c(=O)c2ccccc21	-30	16	-1
Cc1ccc(C)c(S(=O)(=O)N2CCC(n3cnc4ccccc4c3=O)CC2)c1	17	12	9
CC1=C(C(=O)Nc2ccccc2C)C(c2ccc(OCc3ccccc3F)cc2)n2ncnc2N1 (centres undefined)	19	62*	5
CCOc1ccc2[nH]c3c(=O)n(CCN4CCNCC4)cnc3c2c1	5	2	7
CC(C)C(=O)N1CCN(C(=O)Cc2ccccc2)CC2(CNC(=O)C2)C1 (centres undefined)	8	3	2
COc1ccc(CNC(=O)Cn2c(=O)c3c(ncn3C3CCCC3)n(Cc3ccccc3)c2=O)cc1	-5	43*	4
N#Cc1ccc(Cn2nnc(-c3cccc(Cl)c3)n2)cc1	7	12	73*
Cc1ccccc1C(C)NC(=O)c1cccc2ncccc12 (centres undefined)	-79	-25	-24
O=C(CCc1nc(CSc2nnc(-c3ccncc3)o2)no1)Nc1ccc(F)cc1F	-6	/	-14
Cc1ccc(NC(=O)Cn2c(Nc3ccc(F)cc3)nc(C)cc2=O)cc1	67*	78*	10
COc1ccc2c(C)c(CCC(=O)N3CCN(c4ccccc4)CC3)c(=O)oc2c1	13	1	8
CN(C)CCN1C(=O)c2cc3occc3n2CC1(C)C(=O)NC1CCCCCC1 (centres undefined)	-12	-17	0
Fc1cccc(Cc2nnc(-c3cccnc3)o2)c1	-20	-4	0
SMILES	USP30 block	USP17 block	USP28 block
Cc1ccc(NC(=O)c2c3c(NCC4CC4)ncnc3n3ccccc23)cn1	-84	-38	-47
CN1CCN(Cc2nc(-c3ccc(N4CCCCC4)nc3)no2)CC1	33*	-2	10
O=C(Nc1cccc(Oc2ccccc2)c1)c1ccc2nc[nH]c2c1	-9	-1	34*
CCN(CC)c1ncnc2c1sc1nc(-c3ccccc3)c3c(c12)CCC3	-45	-36	-30
COc1ccc(C(=O)CSc2nc3ccccc3n2C)c(F)c1	-32	-12	-9
COC(=O)c1sccc1NC(=O)COc1ccsc1C(=O)OC	22	51*	7
Cc1ccnc(NS(=O)(=O)c2ccc(NC(=O)c3ccc(S(=O)(=O)N(C)Cc4ccccc4)cc3)cc2)n1	-57	/	-30
CC(C)c1cc(C(=O)N2CCOC(CCc3cc(=O)[nH]cn3)C2)on1 (centres undefined)	40*	16	18
Cc1ncoc1C(=O)N1CCCCC1c1ncc(Cc2ccccc2Cl)o1 (centres undefined)	-6	0	8
